The nature of assay [1]: CCTE_Shafer_MEA_acute_AB: CCTE's Alamar Blue Assay for Cytotoxicity in the Neural Acute Assay, Shafer Lab (AID 2284069; active means hit-call score of the fitted dose curve at least 0.9, where 1 is the maximum;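 further: active compounds lower the viability signal compared with DMSO wells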). The essentials:
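Resazurin reduction (CellTiter Blue, 1:6 in fresh medium) read at ex 544/em 590 nm marks viability loss relative to DMSO. Cells: primary rat cortical neuron networks on microelectrode arrays, treated after baseline recording at 13 or 15 days in vitro.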

A short description of assay [2]: CCTE_Shafer_MEA_acute_LDH: CCTE's Lactate Dehydrogenase Assay for Cytotoxicity in the Neural Acute Assay, Shafer Lab (AID 2284086; active means hit-call score of the fitted dose curve at least 0.9, where 1 is the maximum;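 further: active means LDH release rises above DMSO vehicle level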). The essentials:
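Released lactate dehydrogenase, read at 490 nm, indicated cytotoxicity after acute 40-min compound treatment of rat cortical neuron networks grown on 48-well MEA plates.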

Assay [3] in a line: CCTE_Shafer_MEA_dev_spike_duration_mean: CCTE's Neural Network Formation Assay for Mean Spike Duration, Shafer Lab (AID 2284051).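 Further: mean network spike duration pooled as area under curve over DIV 5 to 12 recordings.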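 On AC50: potency for a decrease in mean network spike duration versus DMSO.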 In a few lines:
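Spontaneous activity was recorded on days 5, 7, 9 and 12 from rat cortical cultures grown on microelectrode arrays and dosed continuously from day 0, with media and compound renewed after the DIV 5 and 9 recordings. Network-spike duration was collapsed by area under the curve.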

Assay [4] in a line: CCTE_Shafer_MEA_dev_network_spike_duration_std: CCTE's Neural Network Formation Assay for Standard Deviation of Network Spike Duration, Shafer Lab (AID 2284052).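 Further: hits are decreases in network spike duration SD versus DMSO vehicle.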 The essentials:
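Network spike duration variability was collapsed across recordings on days 5, 7, 9 and 12 by trapezoidal area-under-curve and fitted downward against DMSO. Cultures were rat cortical neurons on PEI-coated MEA plates, dosed continuously from plating, refed with compound DIV 5/9.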

Assay [5] can be described thus: CCTE_Shafer_MEA_dev_per_network_spike_spike_number_mean: CCTE's Neural Network Formation Assay for Mean Number of Spikes in a Network Spike, Shafer Lab (AID 2284053).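 On AC50: fitted as decrease in spikes per network spike relative to DMSO.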 The essentials:
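Mean spike count within each network spike, taken in a 0.05 s window at its peak, was recorded on days 5, 7, 9 and 12 and integrated as trapezoidal area under the curve. Rat cortical cultures on MEA plates received continuous compound from day 0, refreshed at medium changes on DIV 5 and 9.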

The nature of assay [6]: CCTE_Shafer_MEA_dev_per_network_spike_spike_percent: CCTE's Neural Network Formation Assay for Percent of Spikes in a Network Spike, Shafer Lab (AID 2284054). In a few lines: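 Primary rat cortical neurons on 16-electrode MEA wells (PEI-coated, laminin at plating), exposed from day 0 with renewal at DIV 5 and 9; spikes within 0.05 s of network-spike peaks over total spikes, AUC across days 5, 7, 9, 12.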

Assay [7] can be described thus: CCTE_Shafer_MEA_dev_AB: CCTE's Alamar Blue Assay for Cytotoxicity in the Neural Network Formation Assay, Shafer Lab (AID 2284083; active means hit-call score of the fitted dose curve at least 0.9, where 1 is the maximum;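 further: resazurin reduction fluorescence as viability of cultured neurons; twelve days of exposure from plating with re-dosing on DIV 5 and 9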). The essentials:
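Resazurin fluorescence, relative to DMSO, gauges viability after twelve days of exposure that began at plating of rat cortical neurons (1.5 x 10^5 cells/well, 48-well MEA); treatment renewed with full medium exchange on DIV 5 and 9.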

The nature of assay [8]: CCTE_Shafer_MEA_dev_mutual_information_norm: CCTE's Neural Network Formation Assay for Mutual Information Normalization, Shafer Lab (AID 2284091).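 On AC50: mutual information between electrodes summarised as area under curve across four recording days; potency is for a decrease in mutual information relative to DMSO.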 In a few lines: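 Rat cortical cultures, 48-well MEA, continuous exposure DIV 0–12 with full media/compound change DIV 5 and 9. Readout: inter-electrode mutual information, AxIS adaptive spike detection; AUC across DIV 5/7/9/12 recordings; DMSO baseline, negative fitting direction.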

The nature of assay [9]: CCTE_Shafer_MEA_dev_correlation_coefficient_mean: CCTE's Neural Network Formation Assay for Mean Correlation Coefficient, Shafer Lab (AID 2284093).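 On AC50: well mean pairwise spike train correlation integrated as AUC over recording days 5 to 12; potency fitted for loss of correlation relative to DMSO vehicle wells.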 The essentials:
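Primary rat cortical neurons on PEI-coated 48-well MEA plates (16 electrodes/well) were exposed from plating day 0 through DIV12, with compound renewed at DIV5 and 9. Pairwise spike correlations were averaged per well; trapezoidal AUC across DIV5, 7, 9, 12.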

Assay [10] in a line: UKN2_HCS_IMR90_neural_migration: University of Konstanz (UKN) Leist Lab Neural Crest Cell Migration Assay in human induced IMR90 Pluripotent Stem Cells (UKN2) (AID 2284204). Conditions: actives raise or lower the signal. In a few lines: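 iPSC-derived IMR90 neural crest cells on PLO/laminin/fibronectin were seeded around silicone stoppers; after stopper removal, migration in N2-S medium with EGF and FGF ran 24 h before 24 h chemical exposure. Calcein-AM/Hoechst high-content imaging; bidirectional fit versus DMSO.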

The nature of assay [11]: IUF_NPC1b_proliferation_BrdU_72hr: Leibniz Research Institute for Environmental Medicine (IUF) 72-hour Neural Progenitor Cell Bromodeoxyuridine (BrdU) Proliferation Assay (NPC1b) (AID 2284207). In a few lines: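 hNPC spheres (primary, GW 16-19 fetal cortex), single sphere/well, EGF+FGF medium; 72 h compound, no renewal; BrdU pulse last 16 h; luminescent ELISA; activity vs DMSO baseline; growth-factor withdrawal as positive control.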

Assay [12] in a line: IUF_NPC1a_proliferation_area_72hr: Leibniz Research Institute for Environmental Medicine (IUF) 72-hour Neural Progenitor Cell Proliferation Area Assay (NPC1a) (AID 2284208). In a few lines:
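Single 0.25–0.35 mm human fetal neural progenitor spheres in proliferation medium with EGF and FGF, exposed 72 h from plating without renewal at 37C, pH 7.2-7.6. Sphere area growth measured by automated phase-contrast imaging, relative to DMSO.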

A short description of assay [13]: IUF_NPC1_viability_72hr: Viability Assessment at 72 hours in the Leibniz Research Institute for Environmental Medicine (IUF) Neural Progenitor Cell Proliferation Assay (NPC1) (AID 2284209). The essentials: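 Each well receives one 0.3 mm progenitor sphere from fetal brain cortex; test chemical is added at plating and left three days. Viability comes from alamar blue fluorescence, multiplexed with LDH and BrdU readouts in the same well.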

Assay [14] can be described thus: CCTE_Mundy_HCI_Cortical_Synap_Neur_Matur_NeuriteSpotCountPerNeuriteLength: CCTE's Synaptogenesis and Neurite Maturation Assay in rat cortical cells for Neurite Spot Count per Neurite Length, Mundy Lab (AID 2284210). In a few lines: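 Rat primary cortical cultures, glia arrested with AraC at DIV 5, were dosed with media change at DIV 7 and fixed at DIV 12. Synaptophysin puncta per MAP2-labelled neurite length were quantified by high-content imaging versus DMSO.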

Assay [15] is described as follows: CCTE_Mundy_HCI_Cortical_NOG_NeuriteCount: CCTE's Neurite Outgrowth Assay in rat cortical cells for Neurite Count, Mundy Lab (AID 2284212).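 Further: cells fixed about two days after chemical exposure began.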 The essentials: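 Neurite number per cell from high-content imaging of betaIII-tubulin immunostaining, with Hoechst nuclear counterstain.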
The next assay concerns DIO2 (gene 1734). The assay can be described thus: CCTE_GLTED_hDIO2: CCTE's human Deiodinase 2 (DIO2) Inhibition Assay, Great Lakes Toxicology and Ecology Division (GLTED) Lab (AID 2284050; active means hit-call score of the fitted dose curve at least 0.9, where 1 is the maximum). In a few lines:
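In this cell-free test, chemicals are exposed to human deiodinase type 2 for 3 hours. Released iodide is determined spectrophotometrically via the Sandell-Kolthoff method, and signal loss relative to DMSO is fitted.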

For a further assay, the system named is DIO3 (gene 1735). The assay can be described thus: CCTE_GLTED_hDIO3: CCTE's human Deiodinase 3 (DIO3) Inhibition Assay, Great Lakes Toxicology and Ecology Division (GLTED) Lab (AID 2284055; active means hit-call score of the fitted dose curve at least 0.9, where 1 is the maximum;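 further: potency is for inhibition seen as loss of released iodide signal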). The essentials:
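Enzyme activity is tracked as iodide release from substrate by recombinant human DIO3 over 3 h with chemical present. A second Sandell-Kolthoff step converts iodide to an absorbance signal, fitted relative to DMSO.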

Assay [16] can be described thus: UKN4_HCS_LUHMES_neurite_outgrowth: University of Konstanz (UKN) Leist Lab Neurite Outgrowth Assay in human LUHMES cells (UKN4) (AID 2284206). As to conditions: actives raise or lower the signal. In a few lines: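 2-day-differentiated LUHMES, 24 h cpd exposure, live calcein-AM + H-33342 stain, HCS fluorescence imaging of neurite area; DMSO = baseline, bidirectional fit.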

Assay [17] in a line: UKN5_HCS_SBAD2_cell_viability: Viability Assessment in the University of Konstanz (UKN) Leist Lab Neurite Outgrowth Assay in human iPSC-derived immature Dorsal Root Ganglia Neurons (UKN5) (AID 2284056). The essentials: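 iPSC-derived immature peripheral neurons (SBAD2) seeded on Matrigel with CHIR99021, SU5402 and DAPT, dosed 1 h later for 24 h. Viability from Hoechst H-33342 and calcein-AM live staining, high-content imaging; bidirectional fit versus DMSO.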

Assay [18] is described as follows: UKN5_HCS_SBAD2_neurite_outgrowth: University of Konstanz (UKN) Leist Lab Neurite Outgrowth Assay in human iPSC-derived immature Dorsal Root Ganglia Neurons (UKN5) (AID 2284070). As to conditions: actives raise or lower the signal. The essentials: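 SBAD2 neurons, 24 h compound treatment, calcein-AM neurite area via HCS imaging; DMSO baseline, gain or loss of signal.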

Structures are written as SMILES. Results filed as inconclusive are left out. The source made the active and inactive calls. How the source made its calls, unless noted: active means hit-call score of the fitted dose curve at least 0.9, where 1 is the maximum; inactive means score below 0.9.

These results are taken from PubChem BioAssay (EPA / NIEHS).

As for `CCCN(CCOc1c(Cl)cc(Cl)cc1Cl)C(=O)n1ccnc1`, the result in [1] and in assay [2] was inactive.

On to `CC1(c2ccc(Oc3ccccc3)cc2)OC(=O)N(Nc2ccccc2)C1=O` (stereo unspecified), for which the AC50 is 3.17 µM (active) in [3]; 3.66 µM (active) in assay [4]; 4.26 µM (active) in assay [5]; 2.47 µM (active) in assay [6]; 4.56 µM (active) in assay [7]; 1.34 µM (active) in assay [8]. Moreover, the AC50 in assay [9] was 1.79 µM (active); in assay [12] it was 39.6 µM (active); in assay [14], 37.6 µM (active); in assay [15], 55.8 µM (active). The molecule was classed as inactive in [10], in assay [11] and in assay [13].

`CCOCN(C(=O)CCl)c1c(C)cccc1CC`: the AC50 in the assay on DIO2 (gene 1734) was 58.9 µM (active); in the assay on DIO3 (gene 1735), 58.1 µM (active).

For `CCCN(CCC)c1c([N+](=O)[O-])cc(C(F)(F)F)cc1[N+](=O)[O-]`, the result in assay [1] and in [2] was inactive.

As to `CCC(C)(NC(=O)c1cc(Cl)c(C)c(Cl)c1)C(=O)CCl` (stereo unspecified), the results for the AC50 in the assay on DIO2 (gene 1734) and with DIO3 (gene 1735) were 13.2 µM (active) and 41.2 µM (active), respectively.

`CCC(C)(C)C(=O)OC1=C(c2ccc(Cl)cc2Cl)C(=O)OC12CCCCC2`: the outcome in assay [3], in assay [4], in assay [5], in assay [6], in assay [1] and in assay [7] was inactive. The outcome in assay [2], in assay [8], in assay [9], in [16], in [11] and in assay [12] was inactive. For the same molecule, the outcome in [13], in [14] and in assay [15] was inactive.

In the case of `O=S1OCC2C(CO1)C1(Cl)C(Cl)=C(Cl)C2(Cl)C1(Cl)Cl` (stereo unspecified), the AC50 in [3] is 8.4 µM (active); in [5], 8.24 µM (active); in [6], 4.76 µM (active); in assay [7] it was 9.32 µM (active); in assay [8], 7.83 µM (active); in assay [9], 8.13 µM (active). Moreover, the AC50 in [10] is 13.9 µM (active); in [16] it was 16.3 µM (active); in assay [13], 2.63 µM (active); in assay [14] it was 22.4 µM (active); in assay [15] it was 22.1 µM (active). Besides, the molecule was classed as inactive in assay [4], in assay [1], in [2], in [11] and in [12].

For `Oc1ccc(Cl)cc1Cc1ccccc1`, the concentration at half-maximal activity (AC50) with DIO2 (gene 1734) is 132 µM (active); in the assay on DIO3 (gene 1735), 158 µM (active). Further, the call in assay [1] and in [2] was inactive.

`O=[N+]([O-])/N=C1\NCCN1Cc1ccc(Cl)nc1`: the molecule was called inactive in assay [3], in [4], in assay [6], in [17], in [18] and in [8]. In addition, the call in [9], in assay [10], in [16], in assay [11], in [12] and in assay [13] was inactive. Further, the result in [14] and in [15] was inactive. Moreover, the AC50 in [5] was 15 µM (active).
